Inconclusive results are not listed. A number with no mark means an inactive call. Activity calls are given as the source filed them. Calls follow the shape of the dose curve; as a rule, active = well fitted inhibition curve with a large enough effect; inconclusive = small, poorly fitted or top-dose-only effect; inactive = flat fitted curve, though single readings scatter.
target: Luciferin 4-monooxygenase (Photinus pyralis) (UniProt P08659); assay: Biochemical firefly luciferase enzyme assay for NPC (AID 624030); also: nearly all actives have a fitted effect of over 70% in size;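 as to activity change, negative = inhibition: purified P. pyralis luciferase at 10 nM with luciferin and ATP substrate; 0% = DMSO and -100% = full luciferase inhibition by PTC124 control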; conditions: purified P. pyralis luciferase, luminescence, 5 min; series mostly up to 58.6 µM; activity change, negative = inhibition: at the top concentration
Method in brief: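 Direct inhibition of firefly luciferase enzyme (10 nM final, 50 mM Tris Acetate) assessed by luminescence within 5 minutes. Percent activity scaled between DMSO and PTC124 positive control, with concentration-effect curves classified by fit quality and response.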
Potency is read from the fitted curve at half-maximal effect.

Luciferin 4-monooxygenase (Photinus pyralis), sequence (P08659 whole entry, looked up): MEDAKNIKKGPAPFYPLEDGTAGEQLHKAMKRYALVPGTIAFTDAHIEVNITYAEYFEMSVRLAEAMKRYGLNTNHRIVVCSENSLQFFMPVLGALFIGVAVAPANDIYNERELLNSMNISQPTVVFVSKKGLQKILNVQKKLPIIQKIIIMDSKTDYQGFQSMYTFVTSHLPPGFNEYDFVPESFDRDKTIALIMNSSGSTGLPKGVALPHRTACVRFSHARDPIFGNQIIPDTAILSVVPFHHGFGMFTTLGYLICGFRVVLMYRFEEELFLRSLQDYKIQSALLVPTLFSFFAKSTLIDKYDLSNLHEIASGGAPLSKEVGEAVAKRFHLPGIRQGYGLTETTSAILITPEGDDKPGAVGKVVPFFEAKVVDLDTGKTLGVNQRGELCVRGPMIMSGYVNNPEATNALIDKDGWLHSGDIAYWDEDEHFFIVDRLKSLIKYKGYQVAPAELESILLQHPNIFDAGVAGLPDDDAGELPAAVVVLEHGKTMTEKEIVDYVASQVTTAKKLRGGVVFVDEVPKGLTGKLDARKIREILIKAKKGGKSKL

Row | Compound | activity change, negative = inhibition [%] | Potency
1 | N[C@@H](Cc1cc(I)c(O)c(I)c1)C(=O)O | 1.84 | –
2 | CCOC(=O)[C@H](CCc1ccccc1)N[C@@H](C)C(=O)N(CC(=O)O)C1Cc2ccccc2C1 | -7.79 | –
3 | C=CC[N+]1([C@H]2C[C@H]3[C@@H]4CC[C@H]5C[C@H](OC(C)=O)[C@@H](N6CCCCC6)C[C@]5(C)[C@H]4CC[C@]3(C)[C@H]2OC(=O)CC)CCCCC1 | 0.688 | –
4 | CN(C)C(=O)CNC(=O)Cc1ccccc1 | -1.54 | –
5 | CC(=O)Oc1ccc(C2(c3ccc(OC(C)=O)cc3)Oc3ccccc3NC2=O)cc1 | -8.74 | –
6 | CC(CCc1ccc2c(c1)OCO2)NN (stereo not given) | -12.2 | –
7 | O=[N+]([O-])c1nccn1CO[C@@H](CO)[C@H](O)CO | 0.623 | –
8 | O=C(OCC(COC(=O)c1cccnc1)(COC(=O)c1cccnc1)COC(=O)c1cccnc1)c1cccnc1 | 3.17 | –
9 | C[N+]1(C)CCC(OC(=O)C(O)(c2ccccc2)C2CCCC2)C1 (stereo not given) | 1.26 | –
10 | O=C1OC2(c3ccccc31)c1cc(I)c(O)c(I)c1Oc1c2cc(I)c(O)c1I | – | 14.4 µM (active)
11 | CC(C)(C)C(=O)OCOC(=O)C1N2C(=O)CC2S(=O)(=O)C1(C)C (stereo not given) | -2.43 | –
12 | C[C@H]1NCc2cc(-c3ccc4c(=O)c(C(=O)O)cn(C5CC5)c4c3OC(F)F)ccc21 | 1.59 | –
13 | O=C1[C@@H]2[C@H]3CC[C@H](C3)[C@@H]2C(=O)N1CCCCN1CCN(c2ncccn2)CC1 | -15.6 | –
14 | O=C1CC[C@H](C(=O)N2CCCCC2)N1 | 0.344 | –
15 | NCC(=O)O | -3.01 | –
16 | CC(C(O)c1ccccc1)N(C)CCOC(c1ccccc1)c1ccccc1 (stereo not given) | 0.082 | –
17 | C1N2CN3CN1CN(C2)C3 | 3.4 | –
18 | O=C(O)Cc1ccc(OCCNC[C@H](O)c2ccccc2)cc1 | 1.32 | –
19 | N=C(N)c1ccc(OCCCOc2ccc(C(=N)N)cc2)cc1 | 2.68 | –
20 | Cn1cc(S(C)=O)c(=O)c2ccc(F)cc21 (stereo not given) | 0.304 | –

Row | Compound | activity change, negative = inhibition [%] | Potency
21 | CCNC(=O)NCCCOc1cccc(CN2CCCCC2)c1 | -0.531 | –
22 | CCCc1c2oc(C(=O)O)cc(=O)c2cc2c(=O)cc(C(=O)O)n(CC)c12 | -5.19 | –
23 | CN(C)CCOC1=Cc2ccccc2Sc2ccc(Cl)cc21 | 7.01 | –
24 | CCCCCC1Nc2cc(C(F)(F)F)c(S(N)(=O)=O)cc2S(=O)(=O)N1 (stereo not given) | -4.57 | –
25 | CC1CN(c2cc3c(cc2F)c(=O)c(C(=O)O)cn3-c2ccc(F)cc2F)CCN1 (stereo not given) | -1.13 | –
26 | O=C1NC2CCCCN2C12CCN(CCCN1c3ccccc3CCc3ccc(Cl)cc31)CC2 (stereo not given) | 4.42 | –
27 | CCOC(=O)c1ccc(OCCN2C[C@H](O)[C@@H](O)[C@H](O)[C@H]2CO)cc1 | -5.74 | –
28 | CC[N+](CC)(CC)CCOC(=O)C(C1CCCC1)C1CCCC1 | 0.37 | –
29 | CC(=O)OCC[N+](C)(C)C | -1.18 | –
30 | CC(=O)Nc1c(I)c(NC(C)=O)c(I)c(C(=O)O)c1I | -0.419 | –
31 | OCCc1ccccc1 | -1.12 | –
32 | O=C(O)CNC(=O)CNC(=O)CNC(=O)CSC(=O)c1ccccc1 | -0.007 | –
33 | CC(COc1ccccc1)NN (stereo not given) | -4.1 | –
34 | CC(=O)OCC(=O)[C@@]1(O)[C@H](OC(C)=O)C[C@H]2[C@@H]3CCC4=CC(=O)C=C[C@]4(C)[C@@]3(F)[C@@H](O)C[C@@]21C | -1.88 | –
35 | O=C(CCCCCCCCC#CI)Oc1ccccc1 | -8.24 | –
36 | CCC1(c2cnc[nH]2)Cc2ccccc2C1 | – | inactive
37 | CC[N+]1(CC)CCC(=C(c2ccccc2)c2ccccc2)C1C (stereo not given) | -0.771 | –
38 | Cc1nc([N+](=O)[O-])cn1-c1ccc([N+](=O)[O-])cc1 | -0.814 | –
39 | Cc1cccc(C)c1NC(=O)c1cc(S(N)(=O)=O)c(Cl)cc1O | -12.5 | –
40 | O=C(CCCCC(=O)Nc1c(I)cc(I)c(C(=O)O)c1I)Nc1c(I)cc(I)c(C(=O)O)c1I | -12.9 | –

From PubChem BioAssay (NCATS)
